The record followed here is paper PMC10726135, “HNF4α isoforms regulate the circadian balance between carbohydrate and lipid metabolism in the liver”.

The full ranking holds about 18,000 sequences; the median of “log2 normalized intensity” is about 0.39, and the highest 2% start at about 6.6. What follows is part of a selection rich in the highest values, with near analogues and random picks from the rest.

This experiment deals with T1, HNF4alpha2 (COS-7 nuclear extract) (Homo sapiens, UniProt P41235 1-474).
T1 sequence: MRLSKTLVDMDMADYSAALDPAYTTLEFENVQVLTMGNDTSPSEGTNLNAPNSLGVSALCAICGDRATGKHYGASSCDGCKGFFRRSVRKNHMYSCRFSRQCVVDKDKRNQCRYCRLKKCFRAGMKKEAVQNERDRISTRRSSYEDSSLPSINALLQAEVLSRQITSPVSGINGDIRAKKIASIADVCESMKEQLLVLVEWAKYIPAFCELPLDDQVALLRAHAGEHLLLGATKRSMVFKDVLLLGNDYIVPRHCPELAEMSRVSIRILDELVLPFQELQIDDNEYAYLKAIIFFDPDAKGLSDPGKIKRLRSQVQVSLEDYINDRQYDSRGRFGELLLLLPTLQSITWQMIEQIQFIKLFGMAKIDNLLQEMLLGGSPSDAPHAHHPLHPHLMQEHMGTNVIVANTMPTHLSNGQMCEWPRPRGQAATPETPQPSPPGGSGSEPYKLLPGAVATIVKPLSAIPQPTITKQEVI
As to the kind of experiment: protein-binding microarray; COS-7 nuclear extract on double-stranded Agilent 4x180k PBM; binding buffer, salt, pH and temperature not given in the material; high values mean tight binding. The settings on record: chain copies: 2; label: 3' end of strand 1 on the slide; dsDNA, one strand shown. Put shortly: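 Nuclear extracts from COS-7 cells expressing a transiently transfected human HNF4α isoform were put on a custom Agilent SurePrint G3 4x180k array carrying ~44,000 double-stranded ~60-nt test sequences in quadruplicate. Imaging used an Agilent G2565CA scanner at 2-µm resolution. Binding signal is the background-corrected, normalized gProcessedSignal from Agilent software.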
As for “AGAGCCTAGTTCATTGCAATTACTCAATAAGCCTAGGGAGATTAGAGTATCGGTCGA”, the binding signal was -0.91 log2 normalized intensity.
For “TTTGGAATTTGACCTCATTTGCTCCCAGTGGCCTAGGGAGATTAGAGTATCGGTCGA” the value was 3.85 log2 normalized intensity; for “CAATCCCATGACCTTTGTACTAATGATTTGGCCTAGGGAGATTAGAGTATCGGTCGA”, 5.84 log2 normalized intensity.
Regarding “TTCTCCAGGAAGTTCAGGCCTCGGCTTCATGCCTAGGGAGATTAGAGTATCGGTCGA”, the binding signal came out at -0.98 log2 normalized intensity.
On to “TATTCAAACAGAGGACAGTTGTGTTTGTTGGCCTAGGGAGATTAGAGTATCGGTCGA”, for which the binding signal turned out to be 1.96 log2 normalized intensity.
For “CCCTCTGAGTGTTTGACCTTTCACCCAGAAGCCTAGGGAGATTAGAGTATCGGTCGA” the value was 6.42 log2 normalized intensity; for “GTTTAACTGACCCAGGGAGAAAGGTCAGGGGCCTAGGGAGATTAGAGTATCGGTCGA”, 2.86 log2 normalized intensity; for “GACCTTTGACCTTTATACCTGTACGTTACTGCCTAGGGAGATTAGAGTATCGGTCGA”, 7.39 log2 normalized intensity.
To “GGGAAACACAGACTCCAAAGAATGGAAGGCGCCTAGGGAGATTAGAGTATCGGTCGA” belongs -0.871 log2 normalized intensity; to “ACTTTGAGGTGTTCTCTGGGGTTAGCCAAAGCCTAGGGAGATTAGAGTATCGGTCGA”, 1.59 log2 normalized intensity; to “AGTTTGACTCCAAAGGGCTGGAGACTGAGTGCCTAGGGAGATTAGAGTATCGGTCGA”, -0.509 log2 normalized intensity.
With “CATTTTTTTCCACCCTCCCCTCCCCCTCCTGCCTAGGGAGATTAGAGTATCGGTCGA”, the binding signal was 6.28 log2 normalized intensity.
For “TATCTTGTGACCTTTGACTCATTATCCCCCGCCTAGGGAGATTAGAGTATCGGTCGA” the value was 6.24 log2 normalized intensity.
To “CCCTCCCTAAATCCAGAGGTATTTGGCCCAGCCTAGGGAGATTAGAGTATCGGTCGA” belongs 1.59 log2 normalized intensity; to “CAGTGGTAATGGAGCTGAAACTATAAACTTGCCTAGGGAGATTAGAGTATCGGTCGA”, -0.653 log2 normalized intensity; to “ATGGTTTGACCCTGCGATAAGTAGATACCAGCCTAGGGAGATTAGAGTATCGGTCGA”, 0.964 log2 normalized intensity.
In the case of “TGAGATAGGTACTATTATTAGAGTCCCTTTGCCTAGGGAGATTAGAGTATCGGTCGA”, the binding signal is 1.01 log2 normalized intensity.
For “GGGCAAATCTGAGGTCAAAGCTGTCAGAGAGCCTAGGGAGATTAGAGTATCGGTCGA” the value was -0.198 log2 normalized intensity.
For the sequence “GTAAACACAGACTTTGGAATCACAATGATAGCCTAGGGAGATTAGAGTATCGGTCGA”, the binding signal came out at 1.97 log2 normalized intensity.
For “TGTCTTCTGACCTTTGGCAATATCTCCCAGGCCTAGGGAGATTAGAGTATCGGTCGA” the value was 3.48 log2 normalized intensity; for “CCTCCTCTCTGGGTCAAAGGTCATCGCACCGCCTAGGGAGATTAGAGTATCGGTCGA”, 7.54 log2 normalized intensity; for “TCTTTTCTAAGACATAACACAGGTGACCTTGCCTAGGGAGATTAGAGTATCGGTCGA”, 4.03 log2 normalized intensity.
For “AATTTTCTCTGTATACTTGTCTTATCAGCAGCCTAGGGAGATTAGAGTATCGGTCGA” the value was 0.598 log2 normalized intensity; for “CTATGACCTTTCACCTTTTAGCTTGGCATGGCCTAGGGAGATTAGAGTATCGGTCGA”, 4.41 log2 normalized intensity.
With “GCCATGGACTGCTGACCTTTGAACCCTGAGGCCTAGGGAGATTAGAGTATCGGTCGA”, the binding signal turned out to be 10.1 log2 normalized intensity.
In the case of “ACACCAGGCCCTCGGCATCATGCCCTTTGGGCCTAGGGAGATTAGAGTATCGGTCGA”, the binding signal is 3.91 log2 normalized intensity.
Take “GTCTCTCAGGCACAGCTCGACCTTTGACCTGCCTAGGGAGATTAGAGTATCGGTCGA”: the binding signal was found to be 10.1 log2 normalized intensity.
To “ATGGCCAGCCTTTGGACTTTGAACTGCAACGCCTAGGGAGATTAGAGTATCGGTCGA” belongs 9.66 log2 normalized intensity; to “CCCAGGGACTTTGGCCTTACTTGGCCTGTTGCCTAGGGAGATTAGAGTATCGGTCGA”, 2.62 log2 normalized intensity.
Regarding “GTGCTCTGGGTCTGTCCTTTGTGTTTATGGGCCTAGGGAGATTAGAGTATCGGTCGA”, the binding signal amounted to 2.66 log2 normalized intensity.
To “CTCTAACCACTTTGAAATAGTGACCTCTGCGCCTAGGGAGATTAGAGTATCGGTCGA” belongs 4.36 log2 normalized intensity; to “AGAGGACAGAAGAAGGAAAAGGCCTGACCTGCCTAGGGAGATTAGAGTATCGGTCGA”, -0.388 log2 normalized intensity; to “TGTGTTTCCACAAACACAGATCAGATATGAGCCTAGGGAGATTAGAGTATCGGTCGA”, -0.462 log2 normalized intensity.
For “AGCACCTGAAGAATTTGGACTTTGCACTAAGCCTAGGGAGATTAGAGTATCGGTCGA” the value was 8.43 log2 normalized intensity.
In the case of “TAACTTACAGTGCACTTTGACCGCTCATTTGCCTAGGGAGATTAGAGTATCGGTCGA”, the binding signal was 5.83 log2 normalized intensity.
For “CTGGTGTGCTTTCTGTCCTCTCAAAGTCCAGCCTAGGGAGATTAGAGTATCGGTCGA” the value was 3.7 log2 normalized intensity; for “TAGAAGCAGTGGGACAAAGGTCACAGGAAAGCCTAGGGAGATTAGAGTATCGGTCGA”, 4.42 log2 normalized intensity; for “GAGATGAGGCTCAGACCTGACCTTTGGATTGCCTAGGGAGATTAGAGTATCGGTCGA”, 7.99 log2 normalized intensity.
For “CAGTTTTTGTTTGCACCTCACAGGAAGAACGCCTAGGGAGATTAGAGTATCGGTCGA” the value was 1.15 log2 normalized intensity; for “CAATGCCCCAGAAAGCCAGCAGGGGCTGCTGCCTAGGGAGATTAGAGTATCGGTCGA”, -0.844 log2 normalized intensity; for “ATGGTGGCCATTCTGATTTGATAAGATGTGGCCTAGGGAGATTAGAGTATCGGTCGA”, 0.774 log2 normalized intensity.
In the case of “TGCAGCAAAACTTTAGGACTTTGAACCTTGGCCTAGGGAGATTAGAGTATCGGTCGA”, the binding signal was found to be 8.63 log2 normalized intensity.
For “TGATCCATTCTACCCCTGTGGTTGACCTTTGCCTAGGGAGATTAGAGTATCGGTCGA” the value was 7.8 log2 normalized intensity.
